Mdm2-MdmX inh = inhibitors of human Mdm2-MdmX association, primary screen, cell-based, luminescence, split luciferase, SaOS-2, uHTS. inhibition, % at 8 µM. SaOS-2 split-luciferase Mdm2/MdmX complementation. 3% of 330,000 active. Protein Mdm4 (Homo sapiens) + E3 ubiquitin-protein ligase Mdm2 (Homo sapiens), …. AID 485346, 2010;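 active = inhibition of at least 50% at 8 µM in the primary screen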
PP5 primary = PP5 phosphatase inhibitors, primary screen, biochemical, fluorescence | 0.18% of 320,000 active | purified PP5c, OMFP substrate fluorescence | AID 1987, 2009 | inhibition, % at 6.7 µM | Serine/threonine-protein phosphatase 5 (Homo sapiens), P53041;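 active = inhibition above the campaign's mean inhibition across all tested compounds plus 3 SD, cut at about 9.5% in these data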
Target sequence (P53041 whole entry, looked up): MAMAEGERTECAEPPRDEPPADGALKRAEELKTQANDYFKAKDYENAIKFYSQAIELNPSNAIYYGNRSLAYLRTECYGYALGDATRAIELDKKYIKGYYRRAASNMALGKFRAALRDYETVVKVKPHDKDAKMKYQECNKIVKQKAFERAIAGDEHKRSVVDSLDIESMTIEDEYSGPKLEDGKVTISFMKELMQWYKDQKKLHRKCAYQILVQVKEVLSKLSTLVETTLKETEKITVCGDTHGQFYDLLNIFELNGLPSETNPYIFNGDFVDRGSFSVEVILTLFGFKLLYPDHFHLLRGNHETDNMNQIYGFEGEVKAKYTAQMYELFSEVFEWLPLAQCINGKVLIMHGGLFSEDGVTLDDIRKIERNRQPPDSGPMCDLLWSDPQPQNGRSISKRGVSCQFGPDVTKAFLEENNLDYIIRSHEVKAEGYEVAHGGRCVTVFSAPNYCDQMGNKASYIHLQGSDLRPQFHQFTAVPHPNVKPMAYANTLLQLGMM
Calb FLC = C. albicans growth inhibition with fluconazole, primary screen, CaCi-2 strain, Alamar Blue fluorescence | C. albicans CaCi-2 (fluconazole-resistant clinical isolate) + fluconazole, 48 h | growth inhibition, % (test concentration not listed) | 0.57% of 300,000 active;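 active = growth inhibition above about 58% in most replicates, limit read from the data, passing the limit was not always enough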;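 note: all wells also contain fluconazole at 8 µg/ml as a sub-toxic cotreatment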
Beta cell apopt = inhibitors of cytokine-induced beta cell apoptosis, primary screen, luminescence; protection from apoptosis, % (test concentration not listed); INS-1E cytokine-induced death, ATP luminescence, 48 h; percent of positive-control rescue, neutral wells zero; 0.8% of 300,000 active; AID 435005, 2010;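 active = Every replicate reaches about 75%, or at least half do and their mean reaches it too, limit read from the data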;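 note: higher means more ATP so stronger rescue from cytokine killing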
PP1 counter = PP1-alpha phosphatase inhibitors, primary screen, counter-screen for PP5 inhibitor project, biochemical, fluorescence, OMFP substrate, single point. AID 2235, 2010. purified PP1alpha. inhibition, % at 6.7 µM. Serine/threonine-protein phosphatase PP1-alpha catalytic subunit (Homo sapiens), P62136. 0.9% of 320,000 active;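 active = inhibition above the mean inhibition of all tested compounds plus 3 SD, computed separately for each screening campaign, cut at about 15% in these data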
CSC inhib = cancer stem cell viability inhibitors, primary screen, luminescence | cancer stem cell-like cells viability | inhibition, % at 7.5 µM | 1.1% of 300,000 active; in the data active = inhibition above about 75%; tested in HMLE shEcad cells
Mdm2-MdmX conf = Mdm2-MdmX complex disruptors, retested hits, confirmation, luminescence, single concentration | 55% of 10,000 active | inhibition, % at 8 µM | Mdm2-MdmX binding, luminescent assay | shares compounds with Mdm2-MdmX inh; in the data active = inhibition above about 40%
Full FLuc ctr = full-length luciferase signal inhibition, confirmation, counter-screen for Mdm2/MdmX interaction inhibitor project, cell-based, single concentration, SaOS-2. shares compounds with Mdm2-MdmX inh. SaOS-2 full-length luciferase counterscreen, luminescence. inhibition, % at 8 µM. 77% of 6,200 active. AID 504607, 2011;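 active = mean inhibition at 8 µM reaching about 37%, which flags the compound as non-specific, limit read from the data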;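 note: p53-null SaOS-2 cells with luciferase driven by a doxycycline-inducible promoter; compound on cells about two nights before reading with doxycycline added after day one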
Each line names hits and unclear results; the compound was inactive in the other large screens (follow-up assays come after a bar, where shown). Sampled rows, rich in hits. Any-hit rate of the full collection: about 4.9%.

C=CCn1c(O)c(C(C)=NCCC2=CCCCC2)c(=O)[nH]c1=O	none (no result: Beta cell apopt)
Cc1ccccc1-n1c(/C=C/c2ccccn2)nc2ccccc2c1=O	Mdm2-MdmX inh 58 | Mdm2-MdmX conf inactive | Full FLuc ctr 67
CC(=O)O[C@@H]1/C=C/[C@](C)(O)C[C@@H](C)C/C=C/[C@H]2[C@@H]3O[C@]3(C)[C@@H](C)[C@H]3[C@H](Cc4ccccc4)NC(=O)[C@@]312	Mdm2-MdmX inh 78 | Mdm2-MdmX conf 51 | Full FLuc ctr 42
CCOc1cccc(=NC2CCCCC2)c2c(C)n(C)c(C)c12	Mdm2-MdmX inh 54 | Mdm2-MdmX conf inactive
COc1ccc(/C=C/C(=O)c2c(O)n(CCC3=CCCCC3)c(=O)[nH]c2=O)cc1OC	Mdm2-MdmX inh 69 | Mdm2-MdmX conf inactive
CC(=O)O[C@@H]1/C=C/[C@](C)(O)C[C@@H](C)C/C=C/[C@H]2[C@H](O)[C@@](C)(O)[C@@H](C)[C@H]3[C@H](Cc4ccccc4)NC(=O)[C@@]312	none
O=c1c2ccccc2nc(/C=C/c2ccc([N+](=O)[O-])o2)n1-c1ccc(O)cc1	Mdm2-MdmX inh 75, Calb FLC 98 (no result: PP5 primary, Beta cell apopt, PP1 counter, CSC inhib) | Mdm2-MdmX conf 85 | Full FLuc ctr inactive
c1ccc2c(c1)[nH]c1cnccc12	none (no result: Calb FLC)
CCC1(C)CN(S(=O)(=O)OCC(Cl)(Cl)Cl)C(=O)N1 (stereo unspecified)	none
CC12CN3CC(c4ccccc4)(CN(C1)C31CCCCC1)C2=O	none
CC(=O)O[C@@]12CO[C@@H]1C[C@H](OC1OCC(O)C(O)C1O)[C@@]1(C)C(=O)[C@H](O)C3=C(C)[C@@H](OC(=O)[C@H](O)[C@@H](NC(=O)c4ccccc4)c4ccccc4)C[C@@](O)([C@@H](OC(=O)c4ccccc4)C12)C3(C)C (stereo partly specified)	Mdm2-MdmX inh 53 | Mdm2-MdmX conf inactive | Full FLuc ctr 59
O=C1/C(=C/c2ccccc2)C[C@@]2(O)[C@H]3Cc4ccc(O)c5c4[C@@]2(CCN3CC2CC2)C1O5 (stereo partly specified)	Mdm2-MdmX inh 100 (no result: PP5 primary, Calb FLC, Beta cell apopt, PP1 counter, CSC inhib) | Mdm2-MdmX conf 100 | Full FLuc ctr 51
Fc1ccc(C(OCCN2CCN(CCCc3ccccc3)CC2)c2ccc(F)cc2)cc1	Mdm2-MdmX inh 83, Beta cell apopt 102, CSC inhib 98 (no result: Calb FLC) | Mdm2-MdmX conf 59 | Full FLuc ctr inactive
C=C1C(O)[C@@H]2O[C@]3(CC[C@H](/C=C/C(C)[C@@H]4CC(C)=CC5(O[C@H](C[C@@](C)(O)C(=O)O)CCC5O)O4)O3)CC[C@H]2O[C@@H]1C(O)CC(C)[C@H]1OC2(CCCCO2)CCC1C (stereo partly specified)	Mdm2-MdmX inh 98, Beta cell apopt 85 (no result: PP5 primary, Calb FLC, PP1 counter, CSC inhib) | Mdm2-MdmX conf 100 | Full FLuc ctr inactive
COc1ccc2c3c1OC1C(=O)CC[C@@]4(O)[C@@H](C2)N(C)CC[C@]314 (stereo partly specified)	Mdm2-MdmX inh 67 (no result: PP5 primary, Calb FLC, Beta cell apopt, PP1 counter, CSC inhib) | Mdm2-MdmX conf 53 | Full FLuc ctr inactive
Cc1ccsc1C(=O)C1CCCN(Cc2cnc(N3CCOCC3)s2)C1 (stereo unspecified)	none
C=C1C(=O)O[C@@H]2C[C@@H](C)[C@H]3C=CC(=O)[C@]3(O)C[C@@H]12	Mdm2-MdmX inh 58 | Mdm2-MdmX conf inactive
CN1CCN(Cc2cn(C)c3ccccc23)CC1CCO (stereo unspecified)	none (no result: Mdm2-MdmX inh, Beta cell apopt)
CC(C)CC(NC(=O)CCCNC(=O)CCC(=O)OC1O[C@H]2OC3(C)CC[C@H]4[C@H](C)CCC(C1C)C24OO3)C(=O)O (stereo partly specified)	none
Cc1cccc(-n2c(/C=C/c3ccc([N+](=O)[O-])o3)nc3ccccc3c2=O)c1	Mdm2-MdmX inh 94, CSC inhib 89 | Mdm2-MdmX conf 57 | Full FLuc ctr 42
C=C1[C@H]2CC[C@H]3[C@]4(C)C[C@H](O[C@@H]5OC(CO)[C@@H](OSOOO)[C@H](OS(=O)(=O)O)[C@H]5OC(=O)CC(C)C)C[C@@H](C(=O)O)[C@H]4CC[C@]3(C2)[C@H]1O (stereo partly specified)	none (no result: PP5 primary, Calb FLC, PP1 counter)

From PubChem
